# Experimental data reported in the supplement of paper PMC10981050.
# Values joined by “and” are separate entries in the source; they are usually repeats but may differ in a detail not shown here. Equal entries are not always repeated. Structures can show the parent of a compound that is named as a salt.
# Assays:
# Test in all cases: cell viability relative to vehicle control; higher = less cytotoxic
# Conditions in all cases: 10 µM
# [1] = system: K562
# Method in brief: (§1)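 Screening covered the Selleck bioactive, kinase and epigenetic probe libraries, less identity-inconsistent compounds, on CRISPR-edited mutant clones and isogenic wild-type clones of four leukaemia lines. Cells, at 2000 per well in 50 µL medium, received a single 10 µM acoustically dispensed dose. After 48 h the supernatant was removed and CellTiter-Glo luminescence was read. Viability was analysed in Genedata Screener as percent of the on-plate vehicle control.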
# [2] = system: MARIMO
# Method in brief: as §1
# [3] = system: MOLM14
# Method in brief: as §1
# [4] = system: OCI-AML2
# Method in brief: as §1
SMILES,cell viability ([1]; SRSF2 genotype: SRSF2 P95H/wt),cell viability ([1]; SRSF2 genotype: SRSF2 wt/wt) [%],cell viability ([2]; SRSF2 genotype: SRSF2 P95H/wt) [%],cell viability ([2]; SRSF2 genotype: SRSF2 wt/wt) [%],cell viability ([3]; SRSF2 genotype: SRSF2 P95H/wt) [%],cell viability ([3]; SRSF2 genotype: SRSF2 wt/wt) [%],cell viability ([4]; SRSF2 genotype: P95H/wt) [%],cell viability ([4]; SRSF2 genotype: wt/wt) [%]
O=C1C(Cl)=C(N2CCOCC2)C(=O)N1c1ccc(Cl)c(Cl)c1,97.9% and 96%,97.4,88.2,109,87,94,83.3,96.4
Nc1ccn([C@@H]2CS[C@H](CO)O2)c(=O)n1 [Lamivudine (Epivir)],100% and 99.5%,102,105,104,99.8,105,106,114
CC(C(=O)O)c1ccc(-c2ccccc2)c(F)c1 (stereo not given) [Flurbiprofen],107% and 105%,103,106,99,104,105,108,102
O=C(Nc1ccc(-c2ccnc(Nc3ccc(N4CCOCC4)cc3)n2)cc1)C1CCCN1 (stereo not given),89.5% and 97.2%,89.5,72.2,73.5,35.5,22.4,43.1,39.2
CCOC(=O)c1c(C)n(C)c2ccc(O)cc12 [Mecarbinate],108% and 99.1%,99.8,97.3,104,116,112,92.2,98.1
COc1ccc([C@@H]2CC(=O)c3c(O)cc(O[C@@H]4O[C@H](CO)[C@@H](O)[C@H](O)[C@H]4O[C@@H]4O[C@@H](C)[C@H](O)[C@@H](O)[C@H]4O)cc3O2)cc1O [Neohesperidin],109% and 102%,100,97.2,102,104,109,116,127
O=C(/C=C/c1ccc(O)cc1)C1=C(O)[C@](O)([C@@H]2O[C@H](CO)[C@@H](O)[C@H](O)[C@H]2O)C(O)=C(/C=C2/C(=O)C(C(=O)/C=C/c3ccc(O)cc3)=C(O)[C@@](O)([C@@H]3O[C@H](CO)[C@@H](O)[C@H](O)[C@H]3O)C2=O)C1=O [Safflower Yellow],97.2% and 89.1%,90.4,91.5,98.8,90.4,94.9,97.7,90.5
COc1ccc(-c2cc3c(C)nc(N)nc3n([C@H]3CC[C@H](OCCO)CC3)c2=O)cn1,40.2% and 40.4%,39.5,32.4,27.5,22.9,23.3,1.55,8.86
CC(=O)OCC1=C(C(=O)O)N2C(=O)[C@@H](NC(=O)Cc3cccs3)[C@H]2SC1 [Cephalothin],94.9% and 98.7%,96.1,95.8,100,94.7,101,95.1,104
CN1Cc2c(ccc3c2OCO3)[C@@]2(C)[C@@H](O)Cc3cc4c(cc3[C@@H]12)OCO4 [Corynoline],18.7% and 28.5%,24.2,8.07,9.1,8.94,3.23,5.69,13
O=C1CCC[C@@H]2[C@H]3CCC[N+]4([O-])CCC[C@@H](CN12)[C@@H]34 (stereo not given in full) [Oxymatrine (Matrine N-oxide)],105% and 96.8%,99,101,98.9,100,98.2,97.7,96.5
Cc1cc2c(F)c(Oc3ncnn4cc(OC[C@@H](C)OC(=O)[C@H](C)N)c(C)c34)ccc2[nH]1,89.4% and 85.9%,82,93.5,104,82,87.4,78.8,81.5
COc1cc(CCC(=O)CC(=O)CCc2ccc(O)c(OC)c2)ccc1O [Tetrahydrocurcumin],94.1% and 90.6%,89.2,90.2,88.7,92.8,94.5,85.8,97.3
Cc1cccc(-c2[nH]ncc2-c2ccc3ncccc3n2)n1,97.9% and 108%,107,107,114,94.6,105,78.9,83.5
CCCCCCCCCCCCCCCCCCCCCC(=O)O [Behenic Acid],101% and 91.8%,103,97.7,112,104,108,91.8,102
C[C@H](C[C@H](O)[C@H]1OC1(C)C)C1=C2C[C@H](O)[C@H]3[C@@]4(C)CCC(=O)C(C)(C)[C@@H]4CC[C@]3(C)[C@@]2(C)CC1 [Alisol B],81.2% and 83.7%,78.7,70.8,48.2,86.7,87.4,70.3,72.7
CCC(=O)NS(=O)(=O)c1ccc(-c2c(-c3ccccc3)noc2C)cc1 [Parecoxib],100% and 96.7%,97.5,101,108,101,101,88.3,99.7
O=C1OC(COc2ccccc2[N+](=O)[O-])CC1Cc1ccccc1 (stereo not given),95.1% and 98.1%,101,93.5,103,108,106,117,103
CN(C)CCC(c1ccc(Cl)cc1)c1ccccn1 (stereo not given) [Chlorpheniramine Maleate],100% and 106%,98.2,91.4,105,94.7,101,99.4,99.1
C[C@H]1O[C@@H](n2cc(F)c(=O)[nH]c2=O)[C@H](O)[C@@H]1O [Doxifluridine],102% and 95%,92.1,100,104,96.5,105,97.3,99.7
